High-throughput results as filed in PubChem.
Most compounds without a hit are left out; they make up all but 6.5% or so of the library.
Vaccinia Venus: inhibitors of vaccinia virus (Venus reporter); hit rate 0.46% among 330,000; Vaccinia virus Venus reporter expression, fluorescence; Potency, µM (series often up to 36.5 µM), for the others: at the highest dose activity change, negative = inhibition, actives largely listed as inhibitors; calls by dose curve; tested in A549 cells; note: potency is the fitted concentration of half-maximal effect; nearly all actives have a fitted effect of over 30% in size
VACV mCherry inh: inhibitors of vaccinia virus infection (mCherry reporter signal); Potency, µM (top dose mostly 36.5 µM), for the others: at the top dose activity change, negative = inhibition, usual class: inhibitors; hit rate 0.63% among 310,000; AID 720579; Vaccinia virus mCherry reporter infection, fluorescence; calls by dose curve; tested in A549 cells; note: potency is the fitted concentration of half-maximal effect; nearly all actives have a fitted effect of over 35% in size
MARV entry inh: blocks Marburg virus binding to or entry into cells | AID 540276 | Potency, µM (doses to about 37.8 µM), without a hit: top-dose activity change, negative = inhibition, usual class: inhibitors | hit rate 1.8% among 300,000 | Marburg virus pseudotyped entry inhibition, cell reporter; calls by dose curve; tested in HEK293 cells; note: potency is the fitted concentration of half-maximal effect
FMDV antiviral: blocks foot and mouth disease virus. FMDV antiviral cell-based qHTS. Potency, µM (series often up to 57.9 µM), for inactives: top-dose activity change, negative = inhibition, usual class: inhibitors. hit rate 1.2% among 410,000. AID 1159524; calls by dose curve; tested in HEK293T cells; note: read-out not given here; potency is the fitted concentration of half-maximal effect; nearly all actives have a fitted effect of over 45% in size
HCMV antiviral: human cytomegalovirus inhibition. HFF cells, HCMV-luciferase reporter, 72 h; hits give low values. activity change, negative = inhibition, % at 57.5 µM. hit rate 4.5% among 410,000. AID 1259415; in the data active = activity change below about -60%; inconclusive = no clear call, values can overlap the other calls; inactive = above about -39%
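Two compound doses tested in HFFs infected with HCMV-luciferase, MOI 1 PFU/cell, 72 h at 37C. Lysate luminescence read with OneGlo; data normalized against buffer-only and 10uM Salinomycin inhibitor controls.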
Lassa entry inh: blocks Lassa virus binding to or entry into cells; Lassa virus pseudotype entry inhibition, cell reporter; Potency, µM (series often up to 37.9 µM), for the others: at the highest dose activity change, negative = inhibition, actives largely listed as inhibitors; AID 540256; hit rate 1.2% among 300,000; calls by dose curve; tested in HEK293 cells; note: potency is the fitted concentration of half-maximal effect; nearly all actives have a fitted effect of over 50% in size
Active calls of the source: *; i = inactive; ? = inconclusive; . = no result given; [ ] = dose if it differs, or a comment. % is set by controls: 0 for no effect and ±100 for the full control effect.

SMILES	Vaccinia Venus	VACV mCherry inh	MARV entry inh	FMDV antiviral	HCMV antiviral	Lassa entry inh
COc1cc(/C=C/C(=O)c2ccc(O)cc2)ccc1OCC#N	13µM*	13µM*	?	28µM*	-98*	1.6µM*
CCOC(=O)C1=C(CN2CCN(c3ccccc3F)CC2)NC(=O)NC1c1ccc(OC)cc1 (centres undefined)	-11%	i	.	-25%	-22	?
CC(C)c1ccc(/C=N/Nc2ccc(C(=O)O)cc2)cc1	.	.	1.5µM*	45µM*	-63*	0.65µM*
O=C(Cn1cc(SCc2ccc(F)cc2)c2ccccc21)N1CCCCC1	-11%	-12%	.	26%	24	-2%[46.1 µM]
Cc1ccc(NC(=O)Cc2cc(C(=O)O)c3ccccc3n2)c(C)c1	.	.	12µM*	?	?	15µM*
Cc1cc2cc(CN(Cc3cccs3)C(=S)NCc3ccco3)c(=O)[nH]c2cc1C	-19%	-28%	14µM*	-29%	-1	-28%
O=C1NC(=O)N(Cc2ccccc2Cl)C(=O)/C1=C/c1cccs1	?	-15%	.	22µM*	-97*	.
O=C(CSc1nnc(-c2ccccc2Br)n1-c1ccccc1)c1ccc(F)cc1	-13%	-14%	0%[46.1 µM]	-10%	-31	?
CCn1nc(-c2ccc(C)cc2)nc2c(=O)n(C)c(=O)nc1-2	3.2µM*	2.5µM*	.	.	.	.
COc1ccc(N2CCN(C(=O)c3cc(NC(C)=O)c4c(c3)ncn4CCc3ccccn3)CC2)cc1	-5%	i	.	-3%	.	.
COCCCn1c(SCC(=O)Nc2ccccc2OC)nc2c(sc3ccccc32)c1=O	-15%	-2%	.	-15%	?	?
S=C(NC1CCCC1)N1CCN(c2ccccn2)CC1	-15%	-12%	23%	0%	-62*	6%
COc1ccccc1NC(=O)c1nc(SCc2ccccc2F)ncc1Cl	-17%	18%	.	.	.	.
Cc1cccc(CNC(=O)Cn2ccc3cc(S(=O)(=O)N4CCC(C)CC4)ccc32)c1	-3%	-7%	.	7%	15	1%[46.1 µM]
CN(C)c1cccc(Nc2cc3[nH]c(-c4cccc(F)c4)cc3cn2)c1	.	.	.	.	-26	.
CCOc1ccc(-c2nonc2NC(=O)c2oc3c(C)c(C)ccc3c2C)cc1OCC	-15%	-14%	-12%[46.1 µM]	-15%	-8	2%[46.1 µM]
CCOC(=O)C1CCCN(C(=O)c2cc(Nc3ccc(OC)c(OC)c3)nc3ccccc23)C1 (centres undefined)	-17%	-20%	11µM*	?	44	-15%
COc1ccc(-c2cn3c(C)c(C(=O)N4CCCc5ccccc54)sc3n2)cc1	?	10µM*	.	?	?	.
O=C(Nc1cccc(Cl)c1)c1ccc2nc(CCc3ccccc3)oc2c1	-10%	-17%	.	-17%	40	3%[46.1 µM]
O=C(CSc1nc2c([nH]c3ccccc32)c(=O)n1-c1ccccc1F)Nc1cccc(Cl)c1	-22%	-28%	.	-19%	?	-24%[46.1 µM]
Cc1nc2ccccc2c2oc(C(=O)NCCCN3CCCC3=O)cc12	.	.	-17%	-22%	-14	-13%
CCOC(=O)C1CCCN(C(=O)c2cc(Nc3ccc(OC)cc3OC)nc3ccccc23)C1 (centres undefined)	.	.	-17%	-15%	125	?
COc1ccc2cc3[n+](cc2c1OC)CCc1cc2c(cc1-3)OCO2	?	-17%	?	?	-96*	?
Cc1ccc(Nc2nc3ccccc3s2)c(C)c1	-16%	?	8.2µM*	-37%	72	10µM*
CCCCCCNC(=O)Nc1ccccc1	.	.	-16%	0%	52	10%
SMILES	Vaccinia Venus	VACV mCherry inh	MARV entry inh	FMDV antiviral	HCMV antiviral	Lassa entry inh
CCC1N=C(SC)NC(C)=C1C(=O)c1ccccc1 (centres undefined)	.	.	-24%	-9%	-69*	?
Cn1cc(S(=O)(=O)N2CCCCCC2)cc1C(=O)N1CCN(c2cccc(Cl)c2)CC1	-14%	-19%	.	0%	-26	-22%[46.1 µM]
COc1cccc(NC(=O)c2ccccc2NS(C)(=O)=O)c1	.	.	?	-10%	78	?
Cc1ccc2nc3c(c(N)c2c1)CCN3c1ccccc1	-28%	?	?	?	16	?
CCOC(=O)C(C)Oc1cccc2c(=O)n(CC(=O)NCc3ccccc3)ccc12 (centres undefined)	-24%	-14%	?	-24%	-89*	?
CCN(CCCl)c1cc(CN(C)C)cc(NC(=O)c2ccc(C(=O)Nc3cc(CN(C)C)cc(N(CC)CCCl)c3)cc2)c1	2.8µM*	1.3µM*	?	?	-101*	?
O=C1c2cccc(OCC(=O)N3CCCc4ccccc43)c2CCN1Cc1cccnc1	-29%	?	?	28µM*	-61*	?
COc1ccc(N2Cc3ccc(OC)c(OC)c3C2=O)cc1	.	.	.	47%	146	.
Cc1ccc(N2CC(NC(=O)C3CCCCC3)CC2=O)cc1C (centres undefined)	-6%[7.34 µM]	-4%[7.34 µM]	.	-7%	11	-6%[46.1 µM]
Cc1cccc(CSc2nc3c(c(=O)[nH]2)C(c2cccc(O)c2)CC(=O)N3)c1 (centres undefined)	-13%	-5%	?	-12%	14	5%[46.1 µM]
Cc1nn(-c2ccccc2)c(N2CCCC2)c1/C=N/NC(=O)c1cc2ccccc2cc1O	-15%	-30%	-7%	40µM*	2	5%
COc1cc(C)c(CN2C[C@H](Sc3ccccn3)C[C@H]2C(=O)N(C)C)cc1C	-10%	0%	.	4%	.	.
COc1ccc(NC(=O)CSc2nc3c(oc4ccccc43)c(=O)n2-c2ccc(C)c(C)c2)cc1	-12%	-12%	-30%[46.1 µM]	-2%	-7	.
O=C1NC(=O)N(Cc2ccc(F)cc2)C(=O)/C1=C/c1cccs1	-2%	i	-22%	32µM*	12	-4%
Cc1ccc(C(=O)Nc2ccc(S(=O)(=O)O)c3cc(S(=O)(=O)O)cc(S(=O)(=O)O)c23)cc1NC(=O)c1cccc(NC(=O)Nc2cccc(C(=O)Nc3cc(C(=O)Nc4ccc(S(=O)(=O)O)c5cc(S(=O)(=O)O)cc(S(=O)(=O)O)c45)ccc3C)c2)c1	-17%	-12%	3.1µM*	-12%	.	8.9µM*
O=C(N/N=C/c1cccc(F)c1)c1csc2c1CCCC2	-19%	.	?	6%	40	?
CN(C)CCN(C)Cc1ccccc1Sc1cccc2ccccc12	?	13µM*	?	?	-75*	?
OC[C@H]1O[C@@H](O[C@H]2[C@H](O)[C@@H](O)[C@H](O)O[C@@H]2CO)[C@H](O)[C@@H](O)[C@@H]1O	0%	i	.	2%	.	.
CC1=C(C(=O)Nc2ccc(C)cc2C)C(c2ccc(O)cc2)n2nnnc2N1 (centres undefined)	-3%	-6%	-20%[46.1 µM]	-10%	-34	?
O=CN1CCCN(C(=O)c2cc(NC(=O)c3ccccc3)cc3ncn(C4CCCC4)c23)CC1	-3%	-11%	.	5%	.	.
CCN(CC)CC(C)(C)C(=O)/C=C/c1ccc(/C=C/C(=O)C(C)(C)CN(CC)CC)cc1	11µM*	?	1.4µM*	3.5µM*	1	3.5µM*
CN(C)CC(C(=O)Cc1ccccc1)c1ccccc1 (centres undefined)	?	-23%	?	28µM*	-97*	-1%[46.1 µM]
Cc1nn(-c2ccccc2)c(N2CCCC2)c1/C=N/NC(=S)Nc1ccccc1F	-10%	i	?	13%	-61*	?
